Measurements taken from the supplement of paper PMC6555819.

Key:
Test in all cases: PBM binding z-score (relative to random genomic background probes); higher = stronger binding; sequences stand for … in GC…GCGATTGACAGCGTAGAATGAAGG
[1] = tested on: RARb homodimer (NR concentration 270 nM)
Method in brief: (§1)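 For binding z-scores, the reference was random background probes on custom Agilent 4×180K protein-binding microarrays. These arrays were incubated 1 h with ligand-free nuclear receptor dimers in PBS pH 7.4, 2% milk, 0.02% Triton X-100, 1 mM DTT, 0.2 mg/mL BSA and 0.4 mg/ml salmon testes DNA. Fluorescence was scanned after antibody detection of each partner (one per run) and regression-normalized.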

[2] = tested on: RARg:RXRa (NR concentration 270 nM, RXRa partner concentration 90 nM)
Method in brief: as §1

[3] = tested on: RARg homodimer (NR concentration 270 nM)
Method in brief: as §1

[4] = tested on: RXRa DBDmut IVT, anti-RXR (DBD mutation: RXRa K156A/R161A, NR concentration 90 nM)
Method in brief: as §1

[5] = tested on: RXRa homodimer (NR concentration 180 nM)
Method in brief: as §1

[6] = tested on: THRa:RXRa (NR concentration 90 nM, RXRa partner concentration 90 nM)
Method in brief: as §1

[7] = tested on: THRa homodimer (NR concentration 90 nM)
Method in brief: as §1

[8] = tested on: VDR homodimer (NR concentration 270 nM)
Method in brief: as §1

Sequence | PBM binding z-score [1] | PBM binding z-score [2] | PBM binding z-score [3] | PBM binding z-score [4] | PBM binding z-score [5] | PBM binding z-score [6] | PBM binding z-score [7] | PBM binding z-score [8]
CAAACTAGGACACGAAAGGTCAAAGTCGAATGAC | 4.86 | 5.9 | 5.66 | 1.45 | 6.74 | 4.08 | 1.94 | 2.91
AGAATGAGGTTATACGTAGATAAGGGAAGAAAGT | 0.654 | 1.77 | 1.26 | 1.23 | 2.29 | 2.11 | 0.472 | 0.781
GATACAGGGTCAAGGCCATAGTACGCGTATTGAT | 3.69 | 5.34 | 5.15 | 2.44 | 5.52 | 3.54 | 1.52 | 2.22
CCCTACGGGTCACTCCAGGTTATAGCATCGGAGT | 3.22 | 4.52 | 4.67 | 0.434 | 4.72 | 4.94 | 0.457 | 1.79
CAAACTAGGTCACGGGAAGGTCAAAGTCCGCATG | 5.63 | 8.25 | 7.46 | 2.31 | 6.72 | 4.73 | 3.09 | 3.1
TTACCAAGGTGAAAGGTCGTTGTTGCACGCCTTG | 2.51 | 3.79 | 1.79 | 0.868 | 5.4 | 3.45 | 1.38 | 1.08
TGTCAAAGTTCAAAGTTAACGTAAGTATCCACAC | 3.88 | 5.8 | 5.72 | 4.53 | 5.86 | 2.62 | 0.00571 | 4.02
